High-throughput results (PubChem)
Only some compounds are listed: those with a hit (about 6.8% of all), similar ones and a draw of the others.
Pf Dd2 inh = P. falciparum Dd2 growth inhibition; SYBR Green, 72 h; active compounds read low; activity change, % at 10 µM; 2.3% of 94,000 active; in the data active = activity change below about -80%
C diff growth = blocks growth of Clostridium difficile; Clostridium difficile clinical isolate growth, OD600, 24 h; active compounds read low; growth activity, negative = inhibition, % at 16 µg/mL (by protocol); 0.25% of 86,000 active;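 active = mean growth activity at or below -80% and every replicate also at or below -80%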;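 note: 0% = DMSO wells and -100% = levofloxacin 16 µg/mL wells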
T cruzi growth-1 = inhibitors of T. cruzi proliferation; T. cruzi beta-gal in NIH3T3, GalScreen luminescence, 90 h; inhibition, % at 8.34 µM; 5.9% of 77,000 active;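 active = mean inhibition above about 93%, with at least 55% of replicates each passing it, limit read from the data, passing the limit was not always enough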
T cruzi growth-2 = inhibitors of T. cruzi proliferation; shares compounds with T cruzi growth-1; T. cruzi beta-gal in NIH3T3, GalScreen luminescence, 90 h; inhibition, % at 8.35 µM; 72% of 5,600 active;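 active = mean replicate inhibition above about 95% and at least 55% of replicates individually reaching it, limit read from the data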
T cruzi growth-3 = inhibitors of T. cruzi proliferation | shares compounds with T cruzi growth-1 | T. cruzi beta-gal in NIH3T3, GalScreen luminescence, 90 h | inhibition, % at 2.09 µM | 21% of 5,600 active;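 active = mean inhibition above about 95%, with at least 55% of replicates also reaching it, limit read from the data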;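 note: plate controls were neutral control median for no effect and positive control median for full effect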
3T3 cytotox = NIH/3T3 (mouse) viability loss. cytotoxicity (signal decrease), % at 8.35 µM. AID 651742. shares compounds with T cruzi growth-1. 14% of 5,600 active. NIH/3T3 viability, CellTiter-Glo ATP luminescence, 90 h;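 active = mean signal decrease across replicates above about 35% based on untreated-well scatter, with enough replicates individually passing, limit read from the data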;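 note: 0% = median of neutral control wells and 100% = median of positive control wells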
3T3 cytotox 2 = cytotoxicity in mouse NIH/3T3 fibroblasts; shares compounds with T cruzi growth-1; NIH/3T3 viability, CellTiter-Glo ATP luminescence, 90 h; inhibition, % at 24.9 µM; 56% of 5,600 active; AID 651744;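 active = mean loss of cell viability signal at or above a set limit, and enough replicates individually reaching it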;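 note: 0% = median of neutral control wells and 100% = median of positive control wells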
* hit, by the source's call; ? = inconclusive; · = no result shown.

SMILES	Pf Dd2 inh	C diff growth	T cruzi growth-1	T cruzi growth-2	T cruzi growth-3	3T3 cytotox	3T3 cytotox 2
Cc1ccc(S(=O)(=O)N(C)C[C@H]2OCCCC[C@@H](C)Oc3ccc(NC(=O)C4CCCCC4)cc3C(=O)N([C@H](C)CO)C[C@H]2C)cc1	-71	-1	47	·	·	·	·
C[C@@H]1CN([C@@H](C)CO)C(=O)Cc2cc(NC(=O)Nc3cccc4ccccc34)ccc2O[C@H]1CN(C)Cc1ccc(-c2ccccc2)cc1	-43	5	107*	102*	106*	11	6
CCNC(=O)C[C@H]1CC[C@@H]2[C@H](COc3ccc(NC(=O)Cc4ccccc4)cc3C(=O)N2C)O1	-2	1	21	·	·	·	·
CCCNC(=O)N1CC2(CN(Cc3ccccn3)C2)c2c(n(C)c3cc(OC)ccc23)[C@@H]1CO	-73	-6	·	·	·	·	·
O=C(C[C@H]1C=C[C@H](NC(=O)c2cccc(F)c2)[C@@H](CO)O1)NCc1ccccc1	4	·	36	·	·	·	·
COc1cccc(-c2ccc3c(c2)[C@H]2[C@H](CCN2C(=O)Nc2ccccc2OC)[C@H](CO)N3C)c1	-26	14	86	·	·	·	·
O=C(C[C@@H]1C=C[C@H](NC(=O)c2cccnc2)[C@H](CO)O1)NCCN1CCCCC1	31	-1	-46	·	·	·	·
CN(C)CC(=O)N1CCCCN2[C@H](CO)[C@H](c3ccc(/C=C/c4ccccc4)cc3)[C@@H]2C1	-2	1	101*	112*	110*	89*	104*
O=S(=O)(c1ccccc1F)N1CC[C@H]2[C@H](CO)Nc3ccc(-c4ccc(F)cc4)cc3[C@H]21	4	4	90	·	·	·	·
COC(=O)C[C@H]1CC[C@H]2[C@H](COc3ccc(NC(=O)Nc4ccc(Cl)cc4)cc3C(=O)N2C)O1	8	10	110*	103*	114*	34	33*
C[C@H](O)C#Cc1ccc([C@@H]2[C@H]3CN(C(=O)c4ccc5c(c4)OCO5)CCCCN3[C@H]2CO)cc1	17	-8	33	·	·	·	·
CCNC(=O)C[C@H]1CC[C@H]2[C@H](COc3ccc(NC(=O)c4cccc(OC)c4)cc3C(=O)N2C)O1	-1	1	-23	·	·	·	·
N#Cc1cccc(-c2ccc3c(c2)[C@@H]2[C@@H](CCN2S(=O)(=O)c2ccccc2F)[C@@H](CO)N3)c1	16	-1	107*	99*	105*	15	73*
COc1ccc(S(=O)(=O)N(C)C[C@H]2OCCCC[C@@H](C)Oc3ccc(NS(=O)(=O)c4cccs4)cc3C(=O)N([C@H](C)CO)C[C@H]2C)cc1	-72	-13	110*	113*	29	1	-20
O=C(C1CCCC1)N1CCCCN2[C@H](C1)[C@@H](c1ccc(C#CC3CC3)cc1)[C@@H]2CO	28	-11	84	·	·	·	·
Cc1cccc(-c2ccc([C@H]3[C@@H](CO)N4CCCCN(Cc5cccnc5)C[C@H]34)cc2)c1	-55	-5	99*	97*	70	45*	105*
C[C@@H](O)C#Cc1ccc2c(c1)O[C@@H](CN(C)Cc1ccc(-c3ccccc3)cc1)[C@@H](C)CN([C@@H](C)CO)S2(=O)=O	-79	4	-46	·	·	·	·
COCC#Cc1ccc(CC[C@H]2O[C@H]3CC[C@H](CO)O[C@H]3C[C@H]2n2cc(C3CC3)nn2)cc1	-73	-2	·	·	·	·	·
COc1ccccc1S(=O)(=O)N(C)C[C@@H]1Oc2cc(C#CCC(C)C)ccc2S(=O)(=O)N([C@@H](C)CO)C[C@H]1C	-89*	8	?	97*	108*	24	41*
C[C@@H]1CN([C@@H](C)CO)S(=O)(=O)c2ccc(C#CC3CC3)cc2O[C@H]1CN(C)C(=O)c1cnccn1	-9	-2	38	·	·	·	·
C[C@H]1CCCCO[C@@H](CN(C)C(=O)Nc2ccccc2)[C@@H](C)CN([C@@H](C)CO)C(=O)c2cc(NC(=O)Nc3ccc(C(F)(F)F)cc3)ccc2O1	-15	-9	·	·	·	·	·
CC(C)NC(=O)N(C)C[C@H]1Oc2ccc(NS(C)(=O)=O)cc2CC(=O)N([C@H](C)CO)C[C@H]1C	4	-1	·	·	·	·	·
